# Sampled rows, rich in hits. Any-hit rate of the full collection: about 19%.
# IL-1B inflam inh = qHTS for Inhibitors of Inflammasome Signaling: IL-1-beta AlphaLISA Primary Screen. THP-1 LPS/ATP IL-1B secretion, AlphaLISA, 16 h; hits give low values. AID 743279, 2014. 360,000 tested, 4.7% active. activity change, % at 57.5 µM; in the data active means activity change below about -50%; inconclusive means mostly about -30% to -49%
#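 Secreted IL-1B measured by AlphaLISA bead assay after 16 h compound exposure of THP-1 cells; compounds (final up to 57.5 uM) added 1 h before LPS (250 ng/mL) and ATP (1.25 mM) stimulation; lower signal means less secretion.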
# HT1080-NT tox = qHTS for induction of synthetic lethality in tumor cells producing 2HG: qHTS for the HT-1080-NT fibrosarcoma cell line; HT-1080-NT fibrosarcoma viability, CellTiter-Glo ATP luminescence, 48 h; 360,000 tested, 1.6% active; Potency, µM (titrated, usually from 46.1 µM), for inactives: at the highest dose activity, negative = less viability, hits mostly cytotoxic;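 further: NT is the 2HG producing partner of a matched IDH1 knockdown line; potency means the concentration at half of the fitted maximal effect; 0% = DMSO-treated cells and -100% = media-only wells without cells; nearly all actives have a fitted effect of over 55% in size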
#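 HT-1080-NT; 750 cells/well; 5% FBS RPMI; 48 h compound, 37 degrees C; CellTiter-Glo luminescence; curve fitting and curve-class assignment.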
# DT40 TDP1 no CPT = qHTS for Inhibitors of human tyrosyl-DNA phosphodiesterase 1 (TDP1): qHTS in cells in absence of CPT. DT40 Tdp1-/- hTDP1 cells, no CPT, ATP luminescence, 48 h. Potency, µM (highest dose often 46.2 µM), for the others: at the highest dose activity change, negative = growth inhibition, usual class: inhibitors. 420,000 tested, 15% active; further: potency means the concentration at half of the fitted maximal effect; nearly all actives have a fitted effect of over 55% in size
#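 Readout: luminescence from CellTiter-Glo after 30 min in the dark at RT. Cells: DT40 Tdp1-/- with stable hTDP1, 400/well. Exposure: compounds alone, ≥48 hr, 37 °C.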
# uPA surface inh = qHTS for Inhibitors of Cell Surface uPA Generation | cell surface uPA generation assay, qHTS | Potency, µM (highest dose often 38.3 µM), for inactives: at the top dose activity change, negative = inhibition, hits mostly inhibitors | 330,000 tested, 0.31% active; active means well fitted inhibition curve with a large enough effect; inconclusive means small, poorly fitted or top-dose-only effect; inactive means no such curve, though single readings can be large or run the other way; tested in mouse RAW 264.7 cells; further: potency means the concentration at half of the fitted maximal effect; nearly all actives have a fitted effect of over 55% in size
# TDP1 cell CPT = qHTS for Inhibitors of human tyrosyl-DNA phosphodiesterase 1 (TDP1): qHTS in cells in presence of CPT | Potency, µM (highest dose often 46.2 µM), for inactives: top-dose activity change, negative = growth inhibition, most hits filed as inhibitors | 420,000 tested, 12% active | chicken DT40 Tdp1-/-;hTDP1 cells + 20 nM CPT, ATP luminescence, 48 h; further: potency means the concentration at half of the fitted maximal effect; nearly all actives have a fitted effect of over 55% in size
#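 Chicken DT40 Tdp1-/- cells complemented with human TDP1, 400 cells/well, exposed to compounds plus 20 nM camptothecin for at least 48 h at 37 C; viability read as ATP content by CellTiter-Glo luminescence.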
# HT1080 IDH1KD tx = qHTS for induction of synthetic lethality in tumor cells producing 2HG: qHTS for the HT-1080-IDH1KD cell line. HT-1080 IDH1 knockdown viability, ATP luminescence, 48 h. Potency, µM (top dose mostly 46.1 µM), inactives show at the top dose activity, negative = toxicity, most hits filed as cytotoxic. 360,000 tested, 2% active. AID 686971, 2013;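 further: potency means the concentration at half of the fitted maximal effect; 0% = DMSO wells and -100% = cell-free medium wells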
#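 HT-1080-IDH1KD cells (IDH1 knocked down), 750/well in RPMI with 5% FBS, treated with compound 48 h at 37 degrees C. Viability by CellTiter-Glo luminescence, normalised to DMSO and no-cell wells; concentration-response curves classed.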
# The depositor's hits bear a star; ? = inconclusive; . = no result given; [ ] = another dose, or the depositor's remark. Unless noted, the call rests on the fitted dose curve; in most records, active means well fitted curve in the direction sought with a large enough effect; inconclusive means small, poorly fitted or top-dose-only effect, or another doubt; inactive means no such curve, though single readings can be large; an effect the other way counts as inactive or inconclusive. Unless noted, on the % scale 0 is the no-effect control and ±100 the full control effect.
SMILES,IL-1B inflam inh,HT1080-NT tox,DT40 TDP1 no CPT,uPA surface inh,TDP1 cell CPT,HT1080 IDH1KD tx
CC(=O)N(Cc1ccccc1)Cc1cn(CCC#N)nc1-c1cccc([N+](=O)[O-])c1,15.0,0.6%,-22.2%,-1.3%,8.1%,-6.1%
Cc1cc(C)n2c(NC3CCCCC3)c(-c3ccc(F)cc3)nc2n1,22.3,-0.6%,?,.,?,7.8%
CCCC[C@@H]1Cc2[nH][nH]c(=O)c2[C@H](c2ccc(C(C)C)cc2)O1,-64.6*,22.3%,?,.,?,0.6%
CCCCC[C@@H](C)N1C[C@@H](COCc2ccccc2)Oc2cc(N3CCC[C@@H]3CO)ccc2S1(=O)=O,-28.0,?,?,.,?,?
CCOC(=O)c1c(N2C(=O)CC(Sc3ccccc3C(=O)O)C2=O)sc2c1CCCC2 (configuration not stated),-10.2,5.6%,14.6µM*,-4.6%,14.6µM*,-16.5%
CCOC(=O)c1cnc(-n2nc(C)cc2C)nc1NC1CCCC1,24.0,?,1.3µM*,-1.9%,1.3µM*,?
COc1ccccc1/C=C/C=N/NC(=O)c1cc(-c2ccco2)[nH]n1,-28.2,-29.4%,18.4µM*,-3.0%,?,?
COc1ccc(CCNCC(O)COc2ccc(OC)cc2C(C)(C)C)cc1 (configuration not stated),-97.0*,?,?,-0.2%,?,18.4µM*
CCOc1cc(-c2ccccc2)nc2c1CN(S(=O)(=O)c1ccc(C)cc1)C(c1cccc(Cl)c1)C2 (configuration not stated),3.4,?,9.2µM*,.,?,29.5%
Cc1ccc(S(=O)(=O)c2nc(/C=C/c3ccccc3)oc2N2CCC(C(N)=O)CC2)cc1,-15.5,13.3%,?,.,?,13.6%
Cc1ccc2onc(CC(=O)N3CCN(c4ccccc4)CC3)c2c1,.,.,?,.,-43.0%,.
CCOC(=O)C1=CN(Cc2cccc(F)c2)S(=O)(=O)NC1c1ccc(Br)cc1F (configuration not stated),-7.2,?,?,-1.1%,20.6µM*,?
O=C(NCc1nc2ccccc2[nH]1)C1=C[C@@H](C2CCCCC2)C[C@@H](OCc2ccc(CO)cc2)O1,13.9,-2.3%,?,?,?,0.5%
O=C(Nc1nnc([C@@H]2C[C@H](O)[C@@H](CO)O2)s1)c1cccc(C(F)(F)F)c1,-16.0,16.3%,9.2%,.,-0.8%,21.4%
COc1cc(OC)c(OC)cc1CN(C)CC1CCCN(CCc2ccccc2F)C1 (configuration not stated),?,-25.5%,?,-1.4%,14.6µM*,?
COc1cccc(C(=O)Nc2ccccc2C(=O)OCc2cc(=O)n3c4c(sc3n2)CCCC4)c1,.,.,16.4µM*,.,?,.
Cc1ccc2c(c1)N(C(=O)CSc1nncn1C)C(C)(C)c1ssc(=S)c1-2,-8.5,-22.9%,?,-7.8%,25.9µM*,-25.8%
Nc1ccc(Nc2nc(-c3cc4ccccc4oc3=O)cs2)cc1,-89.7*,-7.6%,8.2µM*,-4.1%,18.4µM*,-1.4%
CCCN1CCN(C(=O)CCCn2c(C)c3cnn(-c4ccccc4)c(=O)c3c2C)CC1,-21.5,-4.3%,1.1%,-2.0%,-21.1%,2.2%
Cn1c2c(c(=O)n(C)c1=O)C1(C(=O)Nc3ccccc31)C(C#N)=C(N)O2 (configuration not stated),-21.2,3.6%,?,2.0%,14.6µM*,8.6%
Cc1cccc(C(=O)NNC(=O)c2ccccc2)c1,4.8,23.1%,1.1%,1.1%,4.2%,26.3%
CCCCONc1ncnc2nonc12,14.2,12.6%,-21.0%,0.8%,-4.5%,10.0%
COc1ccc(C(=O)CC(=O)C(=O)Nc2ccc(C)c(Cl)c2)cc1,-19.6,-9.0%,16.4µM*,0.3%,?,5.0%
COc1ccccc1NC(=O)Nc1nc(CC(=O)NCc2ccc(F)cc2)cs1,-11.8,-7.7%,16.4µM*,?,9.2µM*,-15.1%
CC(=O)NC(=C(Cl)Cl)S(=O)(=O)c1ccccc1,-100.1*,-5.9%,8.2µM*,.,11.6µM*,-6.1%
SMILES,IL-1B inflam inh,HT1080-NT tox,DT40 TDP1 no CPT,uPA surface inh,TDP1 cell CPT,HT1080 IDH1KD tx
O=C1CCN(Cl)C(=O)N1Cl,21.7,0.3%,-7.0%,.,-3.6%,19.8%
Cc1ccc(Cl)cc1N1CCN(C(=O)c2ccc3nc[nH]c3c2)CC1,?,-21.1%,?,7.4%,?,-25.0%
C=CCOc1cccc(/C=N/NC(=O)CN2CCCCC2)c1,5.5,16.4%,8.1%,4.1%,-2.1%,9.4%
O=C(COc1ccccc1)Nc1nc(-c2cccs2)cs1,-1.3,-8.2%,?,1.0%,-3.6%,-7.1%
O=C(NCCCc1ccccc1)C1CCN(C(=O)N2CCOc3ccc(Cl)cc32)CC1,.,.,14.6µM*,.,16.4µM*,.
CC(C)Oc1ccc(CN2CCC(n3nccc3NC(=O)C3CC3)CC2)cc1,6.7,-11.3%,1.7%,4.4%,-6.0%,16.0%
CCc1ccc(NC(=O)Cn2c(=O)n(CCC(=O)NCCc3ccc(Cl)cc3)c(=O)c3ccccc32)cc1,.,.,-0.6%,.,1.6%,.
Cc1cc(C(=O)CSc2nnnn2-c2ccc(O)cc2)c(C)n1C,3.0,7.5%,16.4µM*,0.8%,?,22.8%
COc1ccc(/C(N)=N/OC(=O)N2CCOCC2)cc1,0.0,-7.5%,20.6µM*,-10.1%,?,-5.1%
Cc1nc(-c2ccc(S(=O)(=O)Nc3ccc(Br)cc3F)cc2)co1,22.3,0.0%,2.9%,-1.2%,-12.3%,-3.3%
C=CCn1c(=O)c2c(nc3n2CC(C)CN3CCc2ccccc2)n(C)c1=O (configuration not stated),10.4,6.2%,?,-6.7%,?,-3.9%
CCN1CCN(C2=C(NS(=O)(=O)c3ccc(NC(C)=O)cc3)C(=O)c3ccccc3C2=O)CC1,42.8,-11.1%,20.6µM*,-10.1%,16.4µM*,-17.2%
COCCN(CC(=O)Nc1cccc(C)c1C)C(=O)c1cc(-c2cccs2)nn1-c1ccccc1,-21.3,-0.5%,?,6.8%,?,-3.7%
C/C(CCC(C)C)=N\Nc1cc(C)c2ccccc2n1,11.0,-9.4%,7.31µM*,3.2%,10.3µM*,-0.7%
CCCCn1nnnc1C(c1cc2ccccc2o1)N1CCN(c2cc(C)nc3ccccc23)CC1 (configuration not stated),-24.3,18.4µM*,?,.,?,?

# From PubChem BioAssay
